PubChem BioAssay (Tox21)
Results filed as inconclusive are left out. Calls of active or inactive are those of the source. Unless noted, the call rests on the fitted dose curve; in most records, active means well fitted curve in the direction sought with a large enough effect in the repeat runs; inconclusive means weak or mixed curves; inactive means no such curve, though single readings can be large; an effect the other way counts as inactive or inconclusive.

Assays:
[1] = target: Estrogen receptor beta (Homo sapiens) (UniProt Q92731); experiment: qHTS assay to identify small molecule agonists of the estrogen receptor beta (ER-beta) signaling pathway (AID 1259377; active means well fitted activation curve with a large enough effect in the signal ratio in the repeat runs, not every such curve was filed as active; the % refers to the signal ratio)
Sequence of Estrogen receptor beta (Homo sapiens) (Q92731 whole entry, looked up): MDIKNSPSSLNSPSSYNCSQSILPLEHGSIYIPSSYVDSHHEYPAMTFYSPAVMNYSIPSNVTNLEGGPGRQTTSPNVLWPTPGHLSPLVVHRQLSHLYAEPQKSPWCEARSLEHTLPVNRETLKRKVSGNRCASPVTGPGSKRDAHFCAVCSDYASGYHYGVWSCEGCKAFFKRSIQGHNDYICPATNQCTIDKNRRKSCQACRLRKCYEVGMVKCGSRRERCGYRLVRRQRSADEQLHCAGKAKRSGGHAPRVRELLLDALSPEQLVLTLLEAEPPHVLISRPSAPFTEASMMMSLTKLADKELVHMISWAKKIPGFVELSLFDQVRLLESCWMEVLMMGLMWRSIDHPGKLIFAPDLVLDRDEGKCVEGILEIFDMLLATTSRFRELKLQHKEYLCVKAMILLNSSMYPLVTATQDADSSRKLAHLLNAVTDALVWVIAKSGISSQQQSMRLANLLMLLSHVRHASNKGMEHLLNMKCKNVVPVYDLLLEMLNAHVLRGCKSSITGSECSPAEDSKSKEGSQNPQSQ
Summary of the method: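 ER-beta-UAS-bla HEK293T cells in medium with 2% charcoal-stripped FBS were exposed to compounds for 16 h at 37C. Beta-lactamase reporter activity was read as fluorescence after 2 h with LiveBLAzer B/G FRET substrate at room temperature.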

[2] = target: Estrogen receptor beta (Homo sapiens) (UniProt Q92731); experiment: qHTS assay to identify small molecule antagonists of the estrogen receptor beta (ER-beta) signaling pathway (AID 1259378; active means well fitted inhibition curve with a large enough effect in the signal ratio in the repeat runs, not every such curve was filed as active; the % refers to the signal ratio)
Summary of the method: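 ER-beta-UAS-bla HEK293T (GripTite) cells in 2% charcoal-stripped FBS medium were preincubated 6 hr at 37C, dosed with compound, then stimulated with 1 nM E2 (final) for 16 hr; beta-lactamase reporter read by B/G FRET fluorescence after 2 hr substrate loading.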

[3] = qHTS assay to identify small molecule agonists of the androgen receptor (AR) signaling pathway in the presence of an antagonist - cell viability counter screen (AID 1259379);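 further: MDA-kb2 human breast cancer cells carrying an MMTV luciferase reporter; series mostly up to about 92 µM; nearly all actives have a fitted effect of over 25% in size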
Summary of the method: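 In MDA-kb2 cells (human breast carcinoma, MMTV-luciferase), compounds at 15 concentrations plus 3.0uM nilutamide; 16 hr, 37C, 0% CO2; CellTiter-Fluor fluorescence read for viability.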

[4] = qHTS assay to identify small molecule agonists of the estrogen receptor beta (ER-beta) signaling pathway - cell viability counter screen (AID 1259380); further: nearly all actives have a fitted effect of over 30% in size
Summary of the method: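 Viability of ER-beta-UAS-bla HEK293T cells was determined by CellTiter-Glo luminescence following 16 hr treatment with test compounds at 37C.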

[5] = qHTS assay to identify small molecule antagonists of the estrogen receptor beta (ER-beta) signaling pathway - cell viability counter screen (AID 1259382); further: series mostly up to about 92 µM; nearly all actives have a fitted effect of over 55% in size
Summary of the method: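 Tox21 10K library tested in qHTS format on ER-beta-bla HEK293T cells stimulated with 1nM E2; 16 hr treatment at 37C. Same-well CellTiter-Glo luminescence served as the cell viability measure.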

[6] = target: Estrogen receptor (Homo sapiens) (UniProt P03372); experiment: qHTS assay to identify small molecule agonists of the estrogen receptor alpha (ER-alpha) signaling pathway in the presence of an antagonist (AID 1259383; calls by dose curve; further: top concentration of the series differs between compounds; nearly all actives have a fitted effect of over 15% in size)
Sequence of Estrogen receptor (Homo sapiens) (P03372 whole entry, looked up): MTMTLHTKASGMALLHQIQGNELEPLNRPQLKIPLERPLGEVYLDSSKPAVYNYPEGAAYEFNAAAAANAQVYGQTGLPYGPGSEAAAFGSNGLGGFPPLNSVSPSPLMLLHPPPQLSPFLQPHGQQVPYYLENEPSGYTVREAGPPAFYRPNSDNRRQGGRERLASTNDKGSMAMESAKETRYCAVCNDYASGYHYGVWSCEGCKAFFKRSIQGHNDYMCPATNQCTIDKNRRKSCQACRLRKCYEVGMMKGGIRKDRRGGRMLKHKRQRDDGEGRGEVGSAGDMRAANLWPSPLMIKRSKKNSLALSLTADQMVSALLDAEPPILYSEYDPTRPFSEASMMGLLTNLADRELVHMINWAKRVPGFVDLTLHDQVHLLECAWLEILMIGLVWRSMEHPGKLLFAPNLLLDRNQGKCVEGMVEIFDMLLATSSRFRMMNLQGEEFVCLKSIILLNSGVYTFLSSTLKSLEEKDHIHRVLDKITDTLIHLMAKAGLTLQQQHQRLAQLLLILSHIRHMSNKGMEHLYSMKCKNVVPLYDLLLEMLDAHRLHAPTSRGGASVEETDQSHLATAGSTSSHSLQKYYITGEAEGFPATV
Summary of the method: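 In VM7Luc4E2 cells, 4,000 per well, compounds at 15 concentrations were co-incubated 22hr at 37C with 10.0nM final ICI-182,780. Luminescence from the stably transfected 4×ERE-luciferase reporter was recorded 30min after ONE-Glo addition.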

[7] = qHTS assay to identify small molecule agonists or antagonists of the thyroid stimulating hormone receptor (TSHR) signaling pathway - wild type cell line counter screen (AID 1259384; calls by dose curve)
Summary of the method: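 Wild-type HEK293 cells were plated 18 h at 37 C/5% CO2, pin-dosed with compound plus Ro20-1724 medium, held 30 min at room temperature, then given cAMP-d2 and anti-cAMP-cryptate; fluorescence was read after 1 h. Fifteen concentrations, triplicate.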

[8] = qHTS assay to identify small molecule agonists of the estrogen receptor alpha (ER-alpha) signaling pathway in the presence of an antagonist - cell viability counter screen (AID 1259386);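 further: series mostly up to about 92 µM; cells exposed to compounds for 22 h at 37 °C before the viability read; nearly all actives have a fitted effect of over 30% in size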
Summary of the method: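 Fluorescent CellTiter-Fluor viability signal from VM7Luc4E2 cells, with the reagent added during the final hour of a 22hr compound exposure at 37C in the presence of 10.0nM ICI-182,780.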

[9] = target: Progesterone receptor (Homo sapiens) (UniProt P06401); experiment: qHTS assay to identify small molecule agonists of the progesterone receptor (PR) signaling pathway (AID 1346784; calls by dose curve; further: nearly all actives have a fitted effect of over 30% in size)
Sequence of Progesterone receptor (Homo sapiens) (P06401 whole entry, looked up): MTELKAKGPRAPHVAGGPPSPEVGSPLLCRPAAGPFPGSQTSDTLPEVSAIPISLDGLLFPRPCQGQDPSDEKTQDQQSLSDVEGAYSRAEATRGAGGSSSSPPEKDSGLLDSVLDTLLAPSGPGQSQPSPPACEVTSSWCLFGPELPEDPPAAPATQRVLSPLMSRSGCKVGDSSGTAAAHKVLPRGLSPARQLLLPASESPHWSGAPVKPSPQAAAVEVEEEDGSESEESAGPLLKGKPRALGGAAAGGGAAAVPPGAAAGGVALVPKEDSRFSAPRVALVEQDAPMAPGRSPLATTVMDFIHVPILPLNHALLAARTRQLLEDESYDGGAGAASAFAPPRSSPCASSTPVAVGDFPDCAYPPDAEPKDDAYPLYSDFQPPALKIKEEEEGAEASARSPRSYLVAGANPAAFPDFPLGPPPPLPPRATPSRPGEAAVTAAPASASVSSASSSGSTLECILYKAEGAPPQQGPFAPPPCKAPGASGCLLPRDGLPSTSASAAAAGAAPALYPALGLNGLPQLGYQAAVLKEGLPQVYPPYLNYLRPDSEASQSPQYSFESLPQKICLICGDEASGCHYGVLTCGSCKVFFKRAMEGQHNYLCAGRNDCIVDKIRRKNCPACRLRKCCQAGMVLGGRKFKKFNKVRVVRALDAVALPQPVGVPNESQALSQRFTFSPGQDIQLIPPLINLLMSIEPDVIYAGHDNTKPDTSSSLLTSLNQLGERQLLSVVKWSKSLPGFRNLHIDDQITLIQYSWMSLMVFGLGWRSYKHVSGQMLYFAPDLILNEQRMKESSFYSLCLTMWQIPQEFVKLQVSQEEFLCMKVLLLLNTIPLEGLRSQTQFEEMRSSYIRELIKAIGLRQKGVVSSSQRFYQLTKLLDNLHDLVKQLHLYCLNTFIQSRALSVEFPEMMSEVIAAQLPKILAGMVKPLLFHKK
Summary of the method: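 PR-UAS-bla HEK 293T cells (beta-lactamase reporter under UAS) in 2% charcoal-stripped FBS, dosed with 23 nL compound after 6 hr, incubated 16hr at 37C. LiveBLAzer B/G FRET substrate added, fluorescence read after 2 hours.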

[10] = target: Progesterone receptor (Homo sapiens) (UniProt P06401); experiment: qHTS assay to identify small molecule antagonists of the progesterone receptor (PR) signaling pathway (AID 1346795; active means well fitted inhibition curve with a large enough effect in the signal ratio in the repeat runs, not every such curve was filed as active; the % refers to the signal ratio)
Summary of the method: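 PR-UAS-bla HEK293T cells with beta-lactamase reporter under UAS control, in 2% charcoal-stripped FBS, treated with compounds plus 1 nM promegestone (R5020, final) for 16 hr at 37C. Read-out: FRET beta-lactamase substrate fluorescence after 2 hr at room temperature.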

[11] = qHTS assay to identify small molecule antagonists of the progesterone receptor (PR) signaling pathway - cell viability counter screen (AID 1346798); further: series mostly up to about 92 µM; nearly all actives have a fitted effect of over 50% in size
Summary of the method: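 PR-UAS-bla HEK293T cells, 3,000/well in 2% charcoal-stripped FBS medium, dosed with compounds plus R5020 agonist and incubated 16 h at 37C. Viability then measured in the same wells by CellTiter-Glo luminescence after 30 min at RT.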

[12] = qHTS assay to identify small molecule agonists of the progesterone receptor (PR) signaling pathway - cell viability counter screen (AID 1346799; calls by dose curve; further: nearly all actives have a fitted effect of over 45% in size)
Summary of the method: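 Counter screen in the PR-UAS-bla HEK293T wells (2% charcoal-stripped FBS, 16 h compound exposure at 37 C) after the bla read. CellTiter-Glo added, 30 min at room temperature, luminescence read as cell viability.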

[13] = qHTS assay to identify small molecule agonists of the TGF-beta/Smad signaling pathway - cell viability counter screen (AID 1346829); further: top concentration of the series differs between compounds; nearly all actives have a fitted effect of over 45% in size
Summary of the method: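 In parallel with the Smad reporter read, viability of HEK 293T cells stably carrying SBE-bla is quantified by ATP luminescence following 5 hr compound treatment.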

[14] = qHTS assay to identify small molecule agonists of the TGF-beta/Smad signaling pathway (AID 1346859; active means well fitted activation curve with a large enough effect in the signal ratio in the repeat runs, not every such curve was filed as active; the % refers to the signal ratio; further: series mostly up to about 77 µM)
Summary of the method: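 SBE-bla HEK293T cells plated overnight, then compound exposure for 5 h at 37 C. Beta-lactamase reporter read with LiveBLAzer B/G FRET substrate after 2 h at room temperature, fluorescence at 405 nm excitation, 460/530 nm emission.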

[15] = target: Thyrotropin-releasing hormone receptor (Homo sapiens) (UniProt P34981); experiment: qHTS assay to identify small molecule antagonists of the thyrotropin-releasing hormone receptor (TRHR) signaling pathway (AID 1346877; active means well fitted inhibition curve with a large enough effect in the repeat runs, not every such curve was filed as active; further: series mostly up to about 51 µM)
Sequence of Thyrotropin-releasing hormone receptor (Homo sapiens) (P34981 whole entry, looked up): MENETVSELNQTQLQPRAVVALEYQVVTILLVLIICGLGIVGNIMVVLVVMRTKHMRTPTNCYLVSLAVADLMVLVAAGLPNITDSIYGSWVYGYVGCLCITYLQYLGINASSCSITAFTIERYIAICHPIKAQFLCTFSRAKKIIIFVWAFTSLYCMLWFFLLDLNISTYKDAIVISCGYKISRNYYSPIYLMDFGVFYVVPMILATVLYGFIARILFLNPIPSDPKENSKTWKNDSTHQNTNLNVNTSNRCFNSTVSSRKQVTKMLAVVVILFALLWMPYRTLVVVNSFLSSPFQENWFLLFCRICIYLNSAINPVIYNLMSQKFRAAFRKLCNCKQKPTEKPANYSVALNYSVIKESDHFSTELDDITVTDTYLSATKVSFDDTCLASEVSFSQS
Summary of the method: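 In this cell-based calcium flux format, HEK293 cells expressing TRHR received test compound for 5 min before the agonist TRH (1 nM final). Dye loading lasted 2 h at 37 °C.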

[16] = target: Thyrotropin-releasing hormone receptor (Homo sapiens) (UniProt P34981); experiment: qHTS assay to identify small molecule agonists of the thyrotropin-releasing hormone receptor (TRHR) signaling pathway (AID 1346891; calls by dose curve; further: series mostly up to about 58 µM)
Summary of the method: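 HEK293 cells expressing TRHR plated 18 h at 37 C/5% CO2, calcium dye-loaded 2 h at 37 C, then compound added (agonist mode); kinetic calcium fluorescence read 3 min at 1 s intervals; 15 concentrations in triplicate.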

[17] = Human pregnane X receptor (PXR) small molecule agonists, qHTS cell viability counter screen (AID 1346977); further: nearly all actives have a fitted effect of over 50% in size
Summary of the method: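 PXR-Luc HepG2 cells (2,000/well, 5% charcoal-stripped FBS) preincubated 5 hr, then exposed to compounds 24 hr at 37 C. Viability read in the same wells by CellTiter-Fluor fluorescence, reagent added at 23 hr, 1 hr incubation.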

[18] = target: Thyrotropin receptor (Homo sapiens) (UniProt P16473); experiment: qHTS assay to identify small molecule antagonists of the thyroid stimulating hormone receptor (TSHR) signaling pathway (AID 1259385; calls by dose curve; further: nearly all actives have a fitted effect of over 20% in size)
Sequence of Thyrotropin receptor (Homo sapiens) (P16473 whole entry, looked up): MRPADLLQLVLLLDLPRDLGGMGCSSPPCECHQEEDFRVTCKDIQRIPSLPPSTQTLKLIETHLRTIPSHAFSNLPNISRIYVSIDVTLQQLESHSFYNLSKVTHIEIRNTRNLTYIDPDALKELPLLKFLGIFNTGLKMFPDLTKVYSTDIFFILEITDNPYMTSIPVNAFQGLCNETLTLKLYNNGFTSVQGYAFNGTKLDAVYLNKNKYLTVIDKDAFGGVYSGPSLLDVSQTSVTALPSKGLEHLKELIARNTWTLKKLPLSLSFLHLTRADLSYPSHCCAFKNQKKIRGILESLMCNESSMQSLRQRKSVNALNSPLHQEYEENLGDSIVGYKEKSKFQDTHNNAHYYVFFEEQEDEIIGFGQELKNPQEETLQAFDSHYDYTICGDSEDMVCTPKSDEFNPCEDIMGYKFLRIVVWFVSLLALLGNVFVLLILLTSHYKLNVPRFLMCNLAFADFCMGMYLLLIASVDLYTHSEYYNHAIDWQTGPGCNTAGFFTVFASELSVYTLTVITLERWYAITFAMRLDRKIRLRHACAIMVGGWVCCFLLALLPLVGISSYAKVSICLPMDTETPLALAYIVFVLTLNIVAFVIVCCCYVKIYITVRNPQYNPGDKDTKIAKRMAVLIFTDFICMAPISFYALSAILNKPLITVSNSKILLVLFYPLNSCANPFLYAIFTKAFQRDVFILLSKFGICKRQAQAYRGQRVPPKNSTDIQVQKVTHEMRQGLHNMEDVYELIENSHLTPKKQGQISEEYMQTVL
Summary of the method: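 TSHR-HEK293 cells were plated and held 18 h at 37C/5% CO2, then given compound plus Ro20-1724 and stimulated with TSH at 1.5 ng/mL final. After 30 min at room temperature, cAMP was detected with cAMP-d2/anti-cAMP-cryptate (1 h) by fluorescence.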

[19] = qHTS assay to identify small molecule antagonists of the TGF-beta/Smad signaling pathway - cell viability counter screen (AID 1346824); further: nearly all actives have a fitted effect of over 50% in size
Summary of the method: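 SBE-bla HEK 293T cells were plated overnight at 37 C, then given compounds in DMSO plus TGF-beta1 (added as 0.25 ng/mL solution) for 5 hr. After the bla read, CellTiter-Glo was added to the same wells and luminescence read after 30 min at room temperature.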

[20] = target: Androgen receptor (Homo sapiens) (UniProt P10275); experiment: qHTS assay to identify small molecule agonists of the androgen receptor (AR) signaling pathway in the presence of an antagonist (AID 1259381; calls by dose curve; further: nearly all actives have a fitted effect of over 15% in size)
Sequence of Androgen receptor (Homo sapiens) (P10275 whole entry, looked up): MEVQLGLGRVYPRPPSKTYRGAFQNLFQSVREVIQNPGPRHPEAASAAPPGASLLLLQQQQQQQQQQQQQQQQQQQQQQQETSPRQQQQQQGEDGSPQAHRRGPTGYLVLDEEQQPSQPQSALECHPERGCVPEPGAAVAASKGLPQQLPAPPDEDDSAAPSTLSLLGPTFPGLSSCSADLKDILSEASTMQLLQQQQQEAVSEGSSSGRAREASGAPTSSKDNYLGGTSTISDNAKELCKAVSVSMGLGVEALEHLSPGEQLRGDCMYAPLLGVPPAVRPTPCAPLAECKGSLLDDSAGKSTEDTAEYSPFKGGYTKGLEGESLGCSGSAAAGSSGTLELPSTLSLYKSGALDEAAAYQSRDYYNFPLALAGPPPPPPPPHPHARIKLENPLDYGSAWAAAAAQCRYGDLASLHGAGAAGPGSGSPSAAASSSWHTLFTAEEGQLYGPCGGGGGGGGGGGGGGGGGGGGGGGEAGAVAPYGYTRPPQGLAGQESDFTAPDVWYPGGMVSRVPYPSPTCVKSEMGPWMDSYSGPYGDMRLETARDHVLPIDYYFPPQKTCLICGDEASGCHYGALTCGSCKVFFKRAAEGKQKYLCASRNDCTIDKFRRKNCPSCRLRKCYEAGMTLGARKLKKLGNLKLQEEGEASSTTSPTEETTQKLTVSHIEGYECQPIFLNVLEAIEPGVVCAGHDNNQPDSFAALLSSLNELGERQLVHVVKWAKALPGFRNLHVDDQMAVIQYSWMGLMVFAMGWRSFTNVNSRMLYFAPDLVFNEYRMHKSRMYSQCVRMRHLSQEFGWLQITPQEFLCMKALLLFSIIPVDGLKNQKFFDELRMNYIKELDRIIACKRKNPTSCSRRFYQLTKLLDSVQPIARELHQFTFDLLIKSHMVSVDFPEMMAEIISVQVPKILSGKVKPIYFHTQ
Summary of the method: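 Here, 15-concentration compound series were pin-transferred onto MDA-kb2 MMTV-luciferase cells already dosed with nilutamide (3.0uM final). After 16hr at 37C, ONE-Glo was added and luminescence read 30min later at room temperature.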

Measured: Potency

CCN(CC)CCNC(=O)c1cc(Cl)c(N)cc1OC
inactive: [1] | [2] | [3] | [4] | [5] | [6] | [7] | [8] | [9] | [10] | [11] | [12] | [13] | [14] | [15] | [16] | [17]

NC(=O)CCCCC(N)=O
inactive: [1] | [2] | [3] | [4] | [5] | [6] | [7] | [18] | [9] | [10] | [12] | [19] | [13] | [15] | [17]

Oc1cccc2[nH]ccc12
inactive: [1] | [2] | [3] | [4] | [20] | [5] | [6] | [7] | [18] | [8] | [9] | [10] | [11] | [12] | [19] | [13] | [14] | [15] | [16] | [17]
